Screens as filed in PubChem.
Sampled rows, rich in hits. Any-hit rate of the full collection: about 4.7%.
TRHR ag = qHTS for Small Molecule Agonists and Allosteric Enhancers of Human TRH Receptor: Primary Screen for Agonists; Thyrotropin-releasing hormone receptor (Homo sapiens), P34981; TRHR cells, calcium flux fluo-8, FDSS agonist mode; activation, % at 2 µM; 360,000 compounds, 0.18% hits
Target sequence (P34981 whole entry, looked up): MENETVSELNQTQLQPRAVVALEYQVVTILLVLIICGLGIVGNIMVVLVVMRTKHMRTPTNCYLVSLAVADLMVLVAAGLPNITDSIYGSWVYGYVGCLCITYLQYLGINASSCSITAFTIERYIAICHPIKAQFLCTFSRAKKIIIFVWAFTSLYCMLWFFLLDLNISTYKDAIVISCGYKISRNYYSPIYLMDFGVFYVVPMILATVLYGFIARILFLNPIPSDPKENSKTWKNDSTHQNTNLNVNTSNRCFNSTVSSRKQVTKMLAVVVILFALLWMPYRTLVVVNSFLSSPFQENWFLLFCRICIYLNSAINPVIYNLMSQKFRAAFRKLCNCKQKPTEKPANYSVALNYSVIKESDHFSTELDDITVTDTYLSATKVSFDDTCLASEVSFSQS
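Fluo-8-loaded TRHR cells; 10 s baseline, compound added, kinetic Ca2+ fluorescence read 1/s, agonist mode.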
D1 ag = Allosteric Agonists of the Human D1 Dopamine Receptor: qHTS | D(1A) dopamine receptor (Homo sapiens), P21728 | HEK293 T-REx D1 cells, calcium flux, agonist mode | activation, % at 2 µM | 360,000 compounds, 1% hits | AID 504660, 2011
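Inducible HEK293 T-REx D1 cells, force-coupled to calcium signalling, were plated at 4000 cells/well with tetracycline and held overnight at 30 C. After no-wash calcium dye loading, compound-evoked calcium rise over 180 s flagged agonists.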
D1 PAM = Potentiators of Human D1 Dopamine Receptor: qHTS | 360,000 compounds, 0.036% hits | potentiation, % at 10 µM | D(1A) dopamine receptor (Homo sapiens), P21728 | HEK293 TREx D1 cells, calcium flux, dopamine EC20 potentiation | AID 504651, 2011; in the data active = potentiation above about 30%
TRHR enhancer = qHTS for Small Molecule Agonists and Allosteric Enhancers of Human TRH Receptor: Primary Screen for Enhancers | enhancement, % at 2 µM | AID 493056, 2011 | 360,000 compounds, 0.66% hits | TRHR cells, fluo-8 calcium fluorescence, EC20 TRH enhancement | Thyrotropin-releasing hormone receptor (Homo sapiens), P34981; in the data active = enhancement above about 30%
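Enhancer read-out: after compound pinning and an initial kinetic agonist-mode read, an EC20 of TRH (10 nM final) was injected and fluo-8 calcium signal (Ex 480/Em 530) followed at 1 s/cycle for 100 cycles in TRHR-expressing cells.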
D1 antagonist = Antagonist of Human D 1 Dopamine Receptor: qHTS | 360,000 compounds, 3.2% hits | HEK293 TREx D1 cells, calcium flux, dopamine EC80; stronger effect = lower value | D(1A) dopamine receptor (Homo sapiens), P21728 | activity change, negative = inhibition, % at 10 µM; in the data active = activity change below about -30%
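Tetracycline-induced HEK293 Trex D1 cells, force-coupled to calcium, dye-loaded; compounds added and read 180 s, then EC80 dopamine added and calcium flux tracked kinetically another 180 s.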
Each line names hits and unclear results; the compound was inactive in the other large screens; ! = not confirmed by another sample. Rule as the data show it, unless noted: active = activation above about 30%; inactive = the rest.

CCc1ccc(C(=O)c2cn(CC(=O)Nc3ccc4c(c3)OCCO4)c3ccc(C)cc3c2=O)cc1	none
O=C(CC(=O)N/N=C/c1ccc(Cl)cc1Cl)NCc1ccccc1	none
O=C1N/C(=N\S(=O)(=O)c2ccccc2)S/C1=C\c1cc([N+](=O)[O-])ccc1O	TRHR ag 114, D1 ag 168, TRHR enhancer 40
CC(C)CCC1(CCNC(C)c2cccs2)CCOC(C)(C)C1 (stereo not given)	D1 antagonist -35.9
Cc1ccc(C)c(OCCC(=O)N2CCN(S(=O)(=O)c3ccc([N+](=O)[O-])cc3)CC2)c1	D1 antagonist -32.6
Cc1ccc(O)c(C(=O)c2cnc3c(c2)COc2ccccc2-3)c1	none
O=C(CCCO)CCCCCCCCC[C@H]1N[C@H](CO)[C@@H](O)[C@@H]1O	D1 antagonist -45
CCNC(=S)Nc1cc(OC)c(NC(=O)c2ccco2)cc1OC	none
COc1cc2c(cc1OC)C(COc1ccccc1OC)N(C(=O)COc1ccc(Cl)cc1)CC2 (stereo not given)	none
COc1ccccc1-c1noc(-c2ccccc2C(=O)NCC2CCCO2)n1 (stereo not given)	none
O=C(NCc1cccc(Cl)c1)C(=O)Nc1ccc2nc3n(c(=O)c2c1)CCCCC3	none
CC(C)CCNC(=O)COC(=O)c1cc(Br)c(Br)s1	none
CC(=O)c1cccc(Nc2c3c(nc4ccccc24)CCC3)c1	none
CCOC(=O)c1nnn(C(CC)C(=O)Nc2c(C)cccc2C)c1C(=O)OCC (stereo not given)	none
O=C(NCCN1CCCCC1)Nc1ccc(Br)cc1	D1 antagonist -60
COC(=O)c1c(NC(=O)c2ccco2)sc2c1CCN(C(C)C)C2	D1 ag 32.7
Cc1cc(Nc2sc(C(=O)c3ccc(F)cc3)c(N)c2C(=O)Nc2ccc(F)cc2)ccc1Cl	none
N#CC(C(=O)NC1CCCCC1)c1nc2ccccc2nc1N1CCN(c2ccccc2F)CC1 (stereo not given)	D1 antagonist -34.7
COc1ccc2[nH]c(=O)c(CN(CCCN3CCOCC3)C(=O)NCc3ccccc3)cc2c1	D1 antagonist -37.1
Cc1ccc2cc(CN(Cc3nnnn3Cc3ccco3)CC3CCCO3)c(=O)[nH]c2c1C (stereo not given)	D1 antagonist -35
CCc1nnc(SCC(=O)Nc2cc(Cl)c(OC)cc2OC)c2cc3oc(C)cc3n12	none
CCOC(=O)c1c(S(=O)(=O)N2CCC(C(=O)NCc3cccc(C)c3)CC2)c(C)n(C)c1C	none
CCCCC(CC)c1nnc(NC(=O)c2cccs2)s1 (stereo not given)	none
Brc1ccc(-c2csc(N3CCCCC3)n2)cc1	none
CCN1CCN(Cc2oc(CO)cc(=O)c2O)CC1	none
Cc1cc(Cl)ccc1OCC(=O)Nc1c(Cl)ccc2nsnc12	none
COc1ccc(CC(=O)Nc2ccc(S(=O)(=O)Nc3ncccn3)cc2)cc1	none
Cc1cc(C)n2nc(SCC(=O)Nc3ccc(S(=O)(=O)N(C)C)cc3)nc2n1	D1 antagonist -39.1
NC(=O)c1ccccc1NC(=S)NC(=O)CCc1ccccc1	D1 antagonist -74
O=C(NCCCN1CCc2ccccc2C1)Nc1ccc(Br)cc1	D1 ag 41
O=C(Nc1nc(-c2ccccc2)cs1)c1cccs1	none
CS(=O)(=O)Nc1ccc(C(=O)Nc2ccc3ccccc3c2)cc1	D1 antagonist -38
CCc1ccccc1-n1nnnc1SCC(=O)Nc1cc(C)on1	none
CC1=C(C(=O)N2CCCCC2)C(c2cccc(Cl)c2)n2c(nc3ccccc32)N1 (stereo not given)	none
CCc1ccc(NC(=S)NC2CCN(Cc3ccccc3)CC2)cc1	D1 ag 34, D1 antagonist -81
COc1cc(Cl)c(NC(=O)CCS(=O)(=O)c2ccc3c(c2)NC(=O)CO3)c(OC)c1	TRHR enhancer 31
O=C(CN1CCN(C(=O)C2CCCO2)CC1)Nc1ccc(Cl)cc1 (stereo not given)	D1 antagonist -30
CCN(CC(=O)Nc1ccc(NC(C)=O)cc1)C(=O)CCCOc1ccc(C(C)(C)C)cc1	D1 ag 32
CC(OC(=O)CCCN=C1NS(=O)(=O)c2ccccc21)C(=O)Nc1ccc(F)c(F)c1F (stereo not given)	D1 ag 32.8
Cc1cc(-c2ccc(C)c(S(=O)(=O)NCCc3ccco3)c2)on1	D1 antagonist -34
CCOC(=O)c1c(CC(C)C)csc1/N=C/C1C(=O)CC(C)(C)CC1=O	D1 ag 32
CSc1ccc(S(=O)(=O)Nc2ccccc2C(=O)N2CCOCC2)cc1	none
COc1cccc2c1Oc1nc(-c3ccccc3)nc(SCC(=O)N3CCCCC3)c1C2	none
COc1ccccc1-c1nc2c(c(SCC(=O)Nc3ccc(C)c(C)c3)n1)Cc1c(CO)cnc(C)c1O2	none
CC(OC(=O)C(C)Oc1ccccc1)C(=O)Nc1ccc(S(=O)(=O)N2CCCCC2)cc1 (stereo not given)	none (no result: D1 PAM)
Cc1cc(C)cc(NC(=O)CCNC(=O)c2ccc([N+](=O)[O-])cc2)c1	none
C=C(C)Cn1c(=O)c2c(nc3n2CCN3c2ccc(F)cc2)n(C)c1=O	none
COc1ccc(OC)c2sc(N3CCN(C(=O)C4CC4)CC3)nc12	none (no result: D1 antagonist)
CCc1ccccc1NC(=O)Cn1c(=O)n(Cc2ccc(OC)cc2)c(=O)c2oc3ccccc3c21	TRHR enhancer 35
O=C(Nc1ccc2nc3n(c(=O)c2c1)CCCCC3)c1c(F)ccc([N+](=O)[O-])c1F	D1 antagonist -42
O=C(CN1C(=O)c2cccnc2Oc2ccc(Cl)cc21)Nc1cccc(C(F)(F)F)c1	none
N#Cc1nc(NC2CCCC2)c2ncn(-c3cc(F)cc(F)c3)c2n1	none
CCOC(=O)c1cc(-c2ccccc2)n(CCCC(=O)Nc2cccc(Cl)c2C)c1C	D1 antagonist -67.6
Cc1ccc(NCc2cccn2-c2nnc(N3CCCCCC3)s2)cc1	none
Cc1ccc(C(=O)CCC(=O)OCC(=O)NNC(=O)c2ccccc2Cl)cc1	TRHR enhancer 32
CN(C)c1ccc(CNC(=O)c2ccc(Cn3c(=O)c4cccn4c4cccnc43)cc2)cc1	none
CC(C)[C@H]1C(=O)Nc2ccccc2N1C(=O)N[C@@H](Cc1ccccc1)C(=O)N[C@@H](Cc1ccccc1)C(=O)O	D1 antagonist -31
CCN(C(=O)c1ccc2c(=O)n3c(nc2c1)CCCCC3)c1cc(C)ccc1C	D1 antagonist -52.1
Cc1ccccc1Cn1c(=O)n(CC2CCC(C(=O)N3CCC(C)CC3)CC2)c(=O)c2sccc21 (stereo not given)	none
CCCN1CCN(c2ncnc3sc(C(=O)Nc4c(C)cc(C)cc4C)c(C)c23)CC1	none
NC(=O)c1c(NC(=O)C2COc3ccccc3O2)sc2c1CCN(Cc1ccccc1)C2 (stereo not given)	TRHR ag 38, D1 ag 105
